Source: the supplement of paper PMC11417369
± gives the standard deviation of the averaged measurements. Whole data set: some 25,000 sequences, median “ln(normalized median fluorescence intensity)” near 10, cut for the highest 2% near 12. The list comes from a sample in which the highest values are over-represented; it also holds similar and randomly drawn sequences.

What follows are sequences tested on PfAP2-G AP2 domain (GST-tagged) (assay: gcPBM binding intensity (ln(normalized median fluorescence intensity)); higher = stronger DNA binding).
Method in brief: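 Each value is the highest Masliner-normalised natural-log median intensity across replicate spots of either orientation of a probe. The probes were primer-extended double-stranded 36-bp intergenic genomic sequences on an Agilent 4 × 180k array, alongside negative controls, exposed for 1 h to GST-tagged P. falciparum DNA-binding domains expressed in E. coli. Bound protein was picked up with Alexa488 anti-GST antibody and scanned at 488 nm.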

Sequence | gcPBM binding intensity (ln)
ATATTATACCCGTGTACACATTATAACCATATATAA [CACACA_site5933] | 11.7 ± 0.82
ATGTAGGTTAATTATTGTACGTAGGGGGTGTATATT [XGTACX_site3973] | 11.8 ± 1.2
AAGAAAAAAGGGGACAAGGCATATCTATATATACAT [TGCATGCA_negctrl_site172] | 10.7 ± 0.52
TTTTTTTTGTGTATTTGTACATAATATATATATATA [XGTACX_site7092] | 10.9 ± 0.49
AGGAAAAAAAAAATGACACACATATTTGAATTAAAA [CACACA_site1352] | 9.965 ± 0.007
TTTTTGTTCTATATGGTGCATGTTTATATTCGTATT | 10.2 ± 0.19
CCAATGAGGATATATACACACATACATTAAAAAAAT [CACACA_site5090] | 10 ± 0.17
TATATATAAGAAAAAAGTACAGATATATATATATTC [XGTACX_site4788] | 11.6 ± 1.1
ATATATATATAGTGTTGTACATTTAAAAATAATATA [XGTACX_site2627] | 11.2 ± 0.78
TAAGGTTAAATAATATGTACATATTATTATATATAT [XGTACX_site6953] | 11.3 ± 0.72
TATTCCAAAAATGTGTGTACATAAATACAATATTAT [XGTACX_site2653] | 11.4 ± 0.89
TTTATTAATTTATAGTGTACATATTAATAATATATT [XGTACX_site7949] | 11.3 ± 0.68
AATGTAAAATATAAATGTACATATATATATATATAT [XGTACX_site5071] | 11 ± 0.45
AATAAATATAGGTACACACACAAATATGTACATATC [CACACA_site6976] | 11.7 ± 0.92
GTTTTTTATAATTGTAGTACAAGAAGATATTTTTAT [XGTACX_site5443] | 11.5 ± 0.86
AAATAAGAAAAAGCGCGTACACATAACATTTTTATA [XGTACX_site8807] | 11.7 ± 0.93
ATATTTTTGTTCAGGAGTACAGTTCAAGATGAAAAT [XGTACX_site4178] | 11.6 ± 0.99
GTTTGGTGGTGTTTTGGTACGTACGGGGGTGTATGT [XGTACX_site1211] | 11.7 ± 0.85
TATGTGAATATAATCACACACAATACGGAAAGAGAC [CACACA_site7311] | 10.7 ± 0.39
AATAAAAATAGGAAATGTACACATATATATATATAT [XGTACX_site1853] | 11.2 ± 0.59
AATACAATAAAAAAAAGTACACATGTATAAAAAATT [XGTACX_site8270] | 11.6 ± 0.8
TATATATACATATACACACACACACCGATATATATA [CACACA_site8706] | 10.1 ± 0.26

Sequence | gcPBM binding intensity (ln)
AAAAAAAAAAAATGTGCACACGCGTACAGACAAAAA [CACACA_site2005] | 11.8 ± 0.99
GATGATGTTTATTTGTGTACATATTAATACTTAATA [XGTACX_site1902] | 11.4 ± 0.82
TTTTTTGCTAAGTGTACACAAATGTTTATTAATTTA [CACACA_site5859] | 11.7 ± 1
GAAATGTGTAGACACGCACACACAAAAAAATATATA [CACACA_site2912] | 10.2 ± 0.34
AATAAATATATATTCACACACAAACATATATATATA [CACACA_site4023] | 10.1 ± 0.45
ATTTAAGGGGTGTATGCACACGACTATTCCGTATGA [CACACA_site4738] | 10.23 ± 0.092
ACATCATATTAAGAAAGTACAAAAAGAGAACATATA [XGTACX_site1268] | 11 ± 0.4
AACACAAGAACAGAACGTACACACACATATATATAT [XGTACX_site7347] | 11.3 ± 0.61
ATAAAATAAATATAACCACACACGAAAGAGAGAGAA [CACACA_site9075] | 10.09 ± 0.057
AAAAAAAAAAAAAAAAGTACAAGCATTGCGTTTTAA [XGTACX_site6075] | 11.5 ± 0.83
AGTATAAAATAAATGTGTACACAAGAAAATATGTTA [XGTACX_site8381] | 11.8 ± 0.93
AAAAAAGATATATAAACACACATATTTATATACACA [CACACA_site6866] | 9.66 ± 0.16
TCATTCTTGTGTTTATGTACACATATTTATATTGTA [XGTACX_site710] | 11.4 ± 0.88
AACAATTATTGTAATGCATGCACTGAATATAGAAAG [TGCATGCA_site889] | 10.2 ± 0.18
TTAAAATTAAAAATGCGTACACATATACATAAAAAA [XGTACX_site1915] | 11.7 ± 1
AATAAATATATGTACACACACAAATATATACATATC [CACACA_site1903] | 11.3 ± 0.63
TAAACACATTATATATGTACATAATAAAAAAAAAAA [XGTACX_site7907] | 11.2 ± 0.83
TTTTCATTTTTTTTTTTTTTTTTTTTTCTTTTTTTT [CACACA_negctrl_site1312] | 9.52 ± 0.099
ATAAAATATAAAAAAAGTACAAAAAAAAAAAAAAAA [XGTACX_site6657] | 11.2 ± 1.1
TGCAATATATCAAAGTGTACATGCAATAAAAAAAAA [XGTACX_site652] | 11.1 ± 0.71
ATATTTATAATTTTTTGTACACATTTTTTAAAGATA [XGTACX_site1784] | 11.4 ± 0.9
CCCCCCGTGTTATATACACACATAATCAAATAAAAT [CACACA_site4111] | 11.8 ± 0.99
